In all, about 33,000 sequences were measured (“E-score (-0.5 to 0.5)”: median about -0.0014, highest 2% from about 0.25 on). This is one part of a sample in which the highest values are shown more often than they occur.
target: T1, Cad1 (UniProt P24813); experiment: PBM E-score (8-mer binding enrichment) (E-score (-0.5 to 0.5)); higher = stronger / more preferred TF binding; conditions: protein concentration: 100 nM; construct: GST-full length
T1 sequence: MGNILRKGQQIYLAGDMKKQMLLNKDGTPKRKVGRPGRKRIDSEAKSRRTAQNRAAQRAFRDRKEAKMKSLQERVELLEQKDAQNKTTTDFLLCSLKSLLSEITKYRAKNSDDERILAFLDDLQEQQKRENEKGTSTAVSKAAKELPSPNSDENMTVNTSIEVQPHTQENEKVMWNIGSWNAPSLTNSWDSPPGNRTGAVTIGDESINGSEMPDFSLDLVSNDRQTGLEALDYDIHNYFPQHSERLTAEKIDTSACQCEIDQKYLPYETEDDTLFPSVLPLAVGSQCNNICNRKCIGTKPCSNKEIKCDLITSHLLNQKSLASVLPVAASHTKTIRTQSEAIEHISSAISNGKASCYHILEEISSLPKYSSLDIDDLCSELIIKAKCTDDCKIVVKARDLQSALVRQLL
Experimental: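 Universal 'all 10-mer' protein binding microarrays (Agilent AMADID 015681) probed with GST-tagged S. cerevisiae TFs (full-length or DBD) made by in vitro transcription/translation (PURExpress), about 100-200 nM. Bound TF was detected with fluorescent anti-GST. Each ungapped 8-mer (which stands for itself and its reverse complement) is scored by the PBM enrichment score (E-score), a modified Wilcoxon-Mann-Whitney statistic from -0.5 to +0.5, computed with the Universal PBM Analysis Suite. Scale: above 0.35 generally sequence-specific binding.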

Row | Sequence | PBM E-score
1 | ATACGTAT | 0.298
2 | CTAACTGC | -0.0676
3 | TAAGCTGA | 0.208
4 | CGCATAGA | 0.0454
5 | AAATTTGT | 0.277
6 | CGCTCCAA | 0.0125
7 | CAGTAATA | 0.249
8 | GCGCGTCA | 0.0818
9 | GCCTTCAA | 0.0307
10 | CTTTCACA | 0.209
11 | AAGCCCTT | -0.0922
12 | TTATCAAA | 0.3
13 | GATTAACA | 0.163
14 | TAATATTA | 0.424
15 | AATATCGG | 0.183
16 | CCCGGAAA | 0.134
17 | AGATCGAC | 0.0578
18 | CATTACGA | 0.0111
19 | ACTAACAC | 0.184
20 | ATGCATTA | 0.265
21 | GCGCGCAC | 0.218
22 | AAATAGTG | 0.258
23 | ACTCTCGG | -0.0764
24 | TATATGGA | -0.0332
25 | ACGGAACA | 0.0866

Row | Sequence | PBM E-score
26 | ACAAGAAC | 0.251
27 | AGCTCGCG | 0.262
28 | ATATTACA | 0.347
29 | CTTCGTAA | 0.0607
30 | CAATATAA | 0.283
31 | ACGTACTC | -0.0542
32 | ACTATTAA | 0.123
33 | GGACATAA | 0.102
34 | ATTATAAC | 0.0512
35 | GTGGACTA | 0.144
36 | CAGTTACA | -0.00475
37 | CCGACAAG | -0.0166
38 | AGAGTTTG | 0.0139
39 | CCATCCAG | -0.0345
40 | TAAACCCA | 0.119
41 | GTACTCAC | 0.158
42 | AGGCGCGC | 0.161
43 | AGCGCTGG | 0.191
44 | ATCCACTA | 0.127
45 | ATTACCAA | 0.292
46 | ACCACTAT | 0.0199
47 | CTGTCACA | 0.0656
48 | GACTCTAA | -0.118
49 | ACTCCACT | -0.0657
50 | GGCGCACA | 0.00969

Row | Sequence | PBM E-score
51 | CCGGGGAC | -0.235
52 | TAATTATA | 0.306
53 | ACCATCCG | -0.081
54 | ATCTCGCA | 0.0847
55 | ACTTACGG | 0.0069
56 | AAACCGCC | -0.0149
57 | GATAGACA | -0.0074
58 | AGAATTAT | 0.191
59 | TATACTGA | 0.288
60 | CGATCGGA | 0.0447
61 | AGAATTCA | 0.126
62 | CGTAATCC | 0.191
63 | AGAGACGG | 0.0418
64 | ACGCGCGG | 0.136
65 | CACAAGTA | -0.0393
66 | CAGCGCGG | 0.112
67 | AACTTGAT | 0.268
68 | GGAAAAGA | -0.191
69 | TGAAAGAA | 0.253
70 | GGGTCCGA | -0.21
71 | ATTGAGTC | 0.0114
72 | GTTGGTAA | 0.19
73 | ATCCGTTC | 0.229
74 | AACCAGAC | -0.0829
75 | TCGCGCGA | 0.308

Row | Sequence | PBM E-score
76 | CAAATTTC | 0.201
77 | CAGAGAGG | -0.329
78 | ACGCATTA | 0.145
79 | AGACGTCA | -0.096
80 | AACCAGTA | 0.157
81 | GTTATCAA | 0.129
82 | ATATTTGC | 0.306
83 | CTTCTGAA | 0.0469
84 | ATAATTAC | 0.295
85 | AGGTGTAG | -0.128
86 | CAAGTACG | -0.268
87 | CAATCAAC | 0.228
88 | ACAAATAC | 0.271
89 | AACGATAT | 0.271
90 | CATAAGCC | 0.0914
91 | ACTCGAGG | 0.107
92 | AGGTCCCG | -0.0309
93 | ACATAATC | 0.309
94 | ATTTTCCC | 0.00868
95 | CAAGAGGG | -0.247
96 | AGCTTACA | 0.351
97 | CCTCCATC | -0.237
98 | AAACTAAG | 0.166
99 | CAACTGTG | -0.031
100 | CGACCTAG | 0.0727

Row | Sequence | PBM E-score
101 | AAATTACG | -0.00187
102 | CCAAATTA | 0.107
103 | CGCGAAGA | 0.273
104 | GTATCATA | 0.288
105 | TCACAGGA | -0.0436
106 | CTTTACTA | 0.213
107 | CGACAAAA | 0.136
108 | GCACAAAA | 0.18
109 | AATTATCG | 0.247
110 | AAGTCGAT | 0.0428
111 | GTTAGTGA | -0.0153
112 | CATTAATA | 0.297
113 | GCCGCCGA | 0.277
114 | AATCTGGC | -0.102
115 | ACTATATC | 0.109
116 | CATTAATC | 0.153
117 | TCCTCCCA | -0.144
118 | ATATCGCA | -0.0511
119 | CTTACAAA | 0.372
120 | GTATTAGA | 0.26
121 | TGCTTACA | 0.235
122 | AAGTCCTC | -0.0441
123 | CGTTGGAC | -0.137
124 | ATACTACC | 0.0181
125 | CACCGACA | -0.0582

Row | Sequence | PBM E-score
126 | AGGAGACT | -0.286
127 | GTGTTAAC | 0.168
128 | ATGATTAG | 0.094
129 | ATTTGTCC | 0.253
130 | AATACTAA | 0.253
131 | GAACGGAA | -0.0319
132 | CATCCGTC | -0.00289
133 | AAGTGGAA | -0.0197
134 | AATTTTGG | 0.149
135 | AATTCGGT | 0.266
136 | AGTGCGAG | -0.0178
137 | GACACTGC | -0.0407
138 | AGAATTCG | 0.051
139 | CCGCGCAA | 0.0795
140 | GGCTTACA | 0.229
141 | ACGGTGAC | -0.102
142 | TCTTCAAA | -0.0389
143 | AGTTGAGA | -0.0203
144 | CGATACAC | 0.00183
145 | CATCGCGA | 0.25
146 | ACTTCGCG | 0.216
147 | ATAATAAA | 0.243
148 | ATTCCCGA | -0.241
149 | GGTGATTA | 0.236
150 | AACACCAG | -0.0336

Row | Sequence | PBM E-score
151 | ACTAATTG | 0.197
152 | GACTAATA | 0.372
153 | ATTGTCCG | 0.271
154 | CACTGTAA | 0.00669
155 | CATTAATG | 0.198
156 | CGAACAAG | 0.128
157 | AATTTATC | 0.293
158 | GGTAGTAC | -0.0112
159 | TAGCGCAA | 0.207
160 | ATGGCCAA | -0.046
161 | AGAGCGAG | -0.0569
162 | TCTTATCA | 0.267
163 | GGAAGAAA | -0.0518
164 | ACACCGCC | 0.0284
165 | GTTACAAA | 0.223
166 | ACTTCACT | -0.00075
167 | AAATTAGA | 0.191
168 | ATTAGTTG | 0.216
169 | TAATCTCA | 0.0993
170 | ACTTATAT | 0.202
171 | CCTAGTGA | -0.171
172 | AGCGCTAA | 0.212
